D1 potentiator – potentiators of human D1 dopamine receptor | HEK293 TREx D1 cells, calcium flux, dopamine EC20 potentiation | potentiation, % at 10 µM | actives 0.036% (n = 360,000) | P21728; in the data active = potentiation above about 30%; also: 0% is about no effect
Target sequence (P21728 whole entry, looked up): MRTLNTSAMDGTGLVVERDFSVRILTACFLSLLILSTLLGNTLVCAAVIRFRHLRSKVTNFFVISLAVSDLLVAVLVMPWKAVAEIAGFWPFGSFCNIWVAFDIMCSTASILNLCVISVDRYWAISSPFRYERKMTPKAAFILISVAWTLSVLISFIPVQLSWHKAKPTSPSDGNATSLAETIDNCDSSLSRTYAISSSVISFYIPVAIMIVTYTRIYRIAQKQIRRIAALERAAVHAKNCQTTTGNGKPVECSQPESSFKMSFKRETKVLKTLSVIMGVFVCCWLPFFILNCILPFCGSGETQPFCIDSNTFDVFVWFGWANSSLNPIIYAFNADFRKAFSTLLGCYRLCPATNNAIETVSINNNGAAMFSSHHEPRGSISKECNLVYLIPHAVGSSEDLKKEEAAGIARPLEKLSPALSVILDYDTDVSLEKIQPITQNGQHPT
D1 ag – human D1 receptor agonism. HEK293 T-REx D1 cells, calcium flux, agonist mode. activation, % at 2 µM. actives 1% (n = 360,000). AID 504660; also: 0% is about no effect
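Inducible HEK293 T-REx D1 cells, force-coupled to calcium signalling, were plated at 4000 cells/well with tetracycline and held overnight at 30 C. After no-wash calcium dye loading, compound-evoked calcium rise over 180 s flagged agonists.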
D1 antag – blocks dopamine activation of the human D1 receptor; P21728; HEK293 TREx D1 cells, calcium flux, dopamine EC80; hits give low values; activity change, negative = inhibition, % at 10 µM; actives 3.2% (n = 360,000); AID 504652; in the data active = activity change below about -30%; also: % is scaled to controls: 0 for no effect and ±100 for the full control effect
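Tetracycline-induced HEK293 T-REx cells with force-coupled D1 receptor were loaded with a no-wash calcium dye. Compound was added after a 10 s baseline and read kinetically for 180 s; EC80 dopamine was then added and calcium flux followed another 180 s.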
TRHR ag – activates the human TRH receptor; activation, % at 2 µM; AID 493084; actives 0.18% (n = 360,000); P34981; TRHR cells, calcium flux fluo-8, FDSS agonist mode; also: 0% is about no effect
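In this calcium-flux screen, cells bearing human TRHR are dye-loaded with fluo-8, baselined for 10 cycles, then exposed to library compounds; positive kinetic calcium responses during the agonist phase mark hits, with TRH as control.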
TRHR enhancer – allosterically enhances the human TRH receptor; P34981; TRHR cells, fluo-8 calcium fluorescence, EC20 TRH enhancement; enhancement, % at 2 µM; actives 0.66% (n = 360,000); in the data active = enhancement above about 30%; also: 0% is about no effect
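TRHR-expressing cells loaded with fluo-8 calcium dye were read kinetically (ex 480/em 530) during compound addition, then stimulated with an EC20 of TRH (10 nM final). Enhancement of the Gq-mediated intracellular calcium response was scored.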
Active calls of the source: *; x = no result given. The list is not random: actives were taken first. Their share in the collection is about 4.7%. Rule as the data show it, unless noted: active = activation above about 30%; inactive = the rest.

SMILES	D1 potentiator	D1 ag	D1 antag	TRHR ag	TRHR enhancer
CN=C1S/C(=C\c2cc(C)n(-c3ccccc3F)c2C)C(=O)N1C	-4	6	-43*	0	5
CC(=O)Nc1sc(N/N=C\c2ccccc2F)nc1-c1cccs1	-2	-1	-1	0	36*
Cc1cccc(-c2nc3c(cnn3-c3ccccc3)c(=O)n2-c2ccc(Cl)cc2)c1	-3	6	-36*	1	-5
Cc1nnc(N2CCCC(C(=O)NCc3ccccc3F)C2)c2nn(-c3ccccc3)c(C)c12 (stereo unspecified)	-3	2	47	0	-3
COc1ccc(Nc2cc(C)nc3ccc(OC)cc23)cc1	-6	0	1	0	5
COc1cc(/C=C/C(=O)N2CCCc3ccccc32)cc(OC)c1OC	-2	-1	-33*	-1	-6
COc1ccc(CCNC(=O)c2c([S-])n(-c3ccc(C)cc3)c3cccc[n+]23)cc1	-4	1	-35*	0	-12
COc1cc(/C=C2/SC(=Nc3ccc(O)cc3)NC2=O)cc(OC)c1O	-4	47*	-5	70*	6
Cc1ccc(NC(=O)Cc2cccs2)cc1Cl	1	-1	-12	-1	-7
CCc1nn(CC(=O)N2CCC(C)CC2)c(=O)c2cccn12	1	0	3	1	6
COc1ccc(CC(=O)NC2CC(=O)N(c3ccc(C)c(C)c3)C2)cc1OC (stereo unspecified)	-2	0	x	0	-2
COc1ccc(C2(C(=O)Nc3cc(C)on3)CCOCC2)cc1	-1	-1	-60*	1	5
COc1ccc(-c2nonc2NC(=O)c2oc3ccccc3c2C)cc1OC	-1	2	-22	0	2
O=C(Nc1ccc(O)c(-c2nc3ccccc3o2)c1)c1sc2ccccc2c1Cl	0	0	-30*	0	1
CCN=C1S/C(=C\c2ccc(N3CCOCC3)cc2C)C(=O)N1CC	4	0	9	1	2
O=c1oc2ccccc2c(Nc2ccc(F)cc2)c1[N+](=O)[O-]	1	11	-7	0	2
CCOC(=O)c1ccccc1NC(=O)CSc1nc2ncccc2o1	-6	-1	-6	0	0
CSc1ncccc1C(=O)Nc1ccc(OC(F)(F)F)cc1	-7	1	-6	-1	-4
Cc1ccccc1S(=O)Cc1ccc(C(=O)NC2CCCCCC2)o1 (stereo unspecified)	1	-1	-9	-1	-18
CCc1ccccc1-n1cnc2cc(C(=O)NC3CCCCCC3)ccc21	-4	-2	11	0	0
COc1ccccc1NS(=O)(=O)c1cccc(C(=O)NC2CCN(Cc3ccccc3)CC2)c1	-7	18	-37*	0	-5
Oc1ccc2[nH]ccc2c1	-4	3	-30*	0	-1
O=C(NCCCN1CCOCC1)C(=O)NCC1CCCO1 (stereo unspecified)	-3	1	2	0	1
CCCCn1c2nc3ccccc3nc2c2c(=O)n(CCC(C)C)cnc21	-3	3	-42*	0	2
Cc1cc(/C=C(\C#N)C(=O)OCC(=O)NC(=O)NC(C)(C)C)c(C)n1CCC(C)C	-4	-2	-51*	1	-6
SMILES	D1 potentiator	D1 ag	D1 antag	TRHR ag	TRHR enhancer
COc1ccc(Cn2ccnc2SCC(=O)NCc2ccccc2)cc1	-6	0	-6	1	3
N#Cc1cc(C(=O)c2ccccc2O)cn(-c2ccc(Cl)cc2)c1=O	-3	19	-2	19	0
CC(C)CNC(=O)COC(=O)c1cc(S(=O)(=O)N2CCCCC2)ccc1N1CCOCC1	3	0	7	0	32*
CC(C)Cc1ccc(C(C)C(=O)Nc2ccccc2O)cc1 (stereo unspecified)	-17	65*	-26	10	-6
O=S(=O)(NCCN1CCOCC1)c1cc(Cl)c(Cl)cc1Cl	-5	6	-31*	1	-12
COc1ccc(NC(=O)C2C(=O)N(C)C3(C)CC2c2ccccc2O3)cc1 (stereo unspecified)	0	0	-32*	0	-8
Cc1ccc(N2C(=O)CSC23C(=O)N(CC(=O)Nc2ccccc2F)c2ccccc23)cc1C (stereo unspecified)	-4	9	-32*	-1	4
COc1ccc(C(CCNCc2ccc(N(C)C)cc2)C(C)C)cc1 (stereo unspecified)	8	26	4	0	3
O=C(O)CC1S/C(=N\N=C2CCCCCCC2)N(c2ccccc2)C1=O (stereo unspecified)	5	0	13	0	9
Fc1ccc(-c2ccc(CNCCSc3nnnn3-c3ccccc3)o2)cc1	2	34*	7	-1	2
CCCN(CCC)C(=O)Cn1c(=O)n(CCCCCC(=O)NCc2ccc3c(c2)OCO3)c(=O)c2sccc21	0	-1	-9	-2	-12
C/C(=N\Nc1ccc(Cl)c(C(=O)O)c1)c1ccccn1	-1	0	0	1	-7
COc1ccc(C(=O)NCCSCc2ccco2)cc1OC	-8	3	-34*	0	-3
O=C(O)CCN1C(=O)C2C3C=CC(C3)C2C1=O (stereo unspecified)	9	3	8	0	7
COc1ccc(C(=O)N/N=C/c2sc(N3CCOCC3)nc2-c2ccccc2)cc1OC	-2	-1	-23	3	-4
CCc1cccc(C)c1NC(=O)CSc1nc2ccccc2n1CC(=O)N(C)C	-2	0	-35*	0	-6
CCOCCCN(C(=O)Nc1ccc(Cl)cc1)C1CCN(C(C)=O)CC1	0	0	-30*	0	6
CCOC(=O)C1=C(O)c2ccccc2C(=O)/C1=C\c1ccc(C)cc1	1	34*	-14	9	-1
Cc1noc(C)c1CSCC(=O)N(C)CC(=O)Nc1ccc(Cl)cc1	-8	3	-44*	0	-3
C(=N\n1cnnc1)/c1nc2ccccc2[nH]1	-12	-1	-34*	0	-23
CC(C)(C)/C(O)=C(/C#N)c1nc2ccccc2[nH]1	0	1	3	1	-5
CN1CCN(c2ccc(Cl)cc2NC(=O)/C=C/c2ccc(F)cc2)CC1	0	7	-12	1	3
Cc1cc(NC(=O)c2ccccc2Cl)n(C(C)(C)C)n1	-1	11	10	1	1
